Source: PubChem BioAssay AID602162 (NMMLSC, 2011)
About 690 (0.19%) of roughly 360,000 compounds were called active.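 How the source made its calls: active means fluorescence ratio to DMSO below 75%, the collection mean minus 3 SD; inconclusive means too few cells collected in the well; inactive means the rest.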 The entries come from a sample that favours actives as a whole.

molecular target: ATP-binding cassette sub-family B member 6 (Homo sapiens) (UniProt Q9NP58); assay: blockers of ABCB6-driven porphyrin uptake – K562-ABCB6 cells, flow cytometry, MLPCN library, primary screen (AID 602162); settings: K562-ABCB6 porphyrin accumulation, 1 h, at 10 µM, stronger effect = lower value;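 further: signal is porphyrin accumulated inside mitochondria; 100% equals median channel fluorescence of DMSO control wells; lower ratio means ABCB6 inhibition with less porphyrin fluorescence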
Sequence (Q9NP58 whole entry, looked up): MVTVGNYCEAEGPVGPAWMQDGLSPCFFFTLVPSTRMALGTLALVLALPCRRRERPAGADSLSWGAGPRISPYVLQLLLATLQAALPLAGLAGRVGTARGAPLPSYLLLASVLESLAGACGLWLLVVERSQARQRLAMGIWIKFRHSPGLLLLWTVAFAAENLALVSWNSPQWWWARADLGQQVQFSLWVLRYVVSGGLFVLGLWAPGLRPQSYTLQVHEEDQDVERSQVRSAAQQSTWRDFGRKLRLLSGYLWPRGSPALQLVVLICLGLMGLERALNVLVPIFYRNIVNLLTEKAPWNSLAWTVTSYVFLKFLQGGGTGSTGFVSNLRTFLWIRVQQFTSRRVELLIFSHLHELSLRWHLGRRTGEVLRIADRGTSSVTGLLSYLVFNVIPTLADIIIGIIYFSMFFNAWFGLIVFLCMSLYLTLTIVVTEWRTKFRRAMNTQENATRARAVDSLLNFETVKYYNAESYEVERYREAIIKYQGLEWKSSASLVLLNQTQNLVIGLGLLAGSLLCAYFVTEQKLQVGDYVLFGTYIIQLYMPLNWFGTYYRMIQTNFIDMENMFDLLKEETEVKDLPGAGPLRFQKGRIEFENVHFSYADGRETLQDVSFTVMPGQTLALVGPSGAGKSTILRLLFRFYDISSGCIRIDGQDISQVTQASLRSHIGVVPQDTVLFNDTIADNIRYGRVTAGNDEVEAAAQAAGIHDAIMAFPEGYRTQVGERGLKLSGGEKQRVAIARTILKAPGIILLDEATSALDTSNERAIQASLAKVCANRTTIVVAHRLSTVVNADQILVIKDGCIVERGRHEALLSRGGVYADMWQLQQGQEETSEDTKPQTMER

Row | Structure (SMILES) | fluorescence ratio to DMSO
1 | O=S1(=O)CC(N2CCN(Cc3ccccc3F)CC2)CN1Cc1cn(Cc2cccc(C(F)(F)F)c2)nn1 (stereo not given) | 96% (inactive)
2 | Cc1cnc(NC(=O)Cn2cnc3c2c(=O)n(C)c(=O)n3C)s1 | 101% (inactive)
3 | Cc1cccc(CS(=O)(=O)c2ncc(Cl)c(C(=O)Nc3ccc(F)cc3)n2)c1 | 44% (active)
4 | CC1(C)Cc2c(C#N)c(SCc3nc4ccccc4[nH]3)nc(N3CCOCC3)c2CO1 | 74% (active)
5 | CCn1c(COc2ccccc2)nnc1SCC(=O)Nc1ccc2c(c1)OCCO2 | 73% (active)
6 | Nc1nc(COC(=O)CCC(=O)c2ccc(Cl)cc2)nc(Nc2ccccc2)n1 | 94% (inactive)
7 | CCOc1ccc(C(=O)COC(=O)c2ccc(-n3cnnn3)cc2)cc1 | 101% (inactive)
8 | CC1CCN(C(=O)CSc2nnc(-c3ccco3)n2N)CC1 | 95% (inactive)
9 | O=C(NCc1cccs1)C(=O)NCC1OCCCN1S(=O)(=O)c1ccc(F)cc1 (stereo not given) | 103% (inactive)
10 | CCS(=O)(=O)N1CCC(N2CCN(c3ccccc3)CC2)CC1 | 70% (active)
11 | COc1ccccc1C(=O)Nn1cnnc1 | 100% (inactive)
12 | CC(C)C(=O)NCC(c1cccs1)S(=O)(=O)c1ccc(F)cc1 (stereo not given) | 11% (active)
13 | COc1ccccc1NC(=O)c1ccc(N2CC3CC(C2)c2cccc(=O)n2C3)c(NC(=O)c2cccnc2)c1 (stereo not given) | 100% (inactive)
14 | Cc1cc(C(=O)CSc2nc(N)cc(=O)[nH]2)c(C)n1-c1cccc(F)c1 | 72% (active)
15 | Cc1cccc(C)c1NC(=O)COC(=O)c1c(C)nn(-c2ccccc2)c1C | 100% (inactive)
16 | COc1cccc(NC(=O)CS(=O)(=O)c2cn(CC(=O)N3CCOCC3)c3ccccc23)c1 | 97% (inactive)
17 | CN(CC(=O)Nc1ccc(F)cc1)CC(=O)Nc1ccc(Cl)c(S(=O)(=O)N2CCOCC2)c1 | 100% (inactive)
18 | O=C1COc2ccc(S(=O)(=O)NCCc3ccc(Cl)cc3)cc2N1 | 93% (inactive)
19 | Cc1cc(Cl)ccc1OCCCC(=O)NCc1ccccn1 | 89% (inactive)
20 | COc1ccc(CN2C(=O)CC(Cc3ccc(C)cc3)C2=O)cc1OC (stereo not given) | 97% (inactive)
21 | O=C(NC1CCCCC1)c1ccc2c(=O)n(CC3CCCO3)c(=O)[nH]c2c1 (stereo not given) | 97% (inactive)
22 | Cc1ccc(C(=O)Nc2ccccc2-c2ccccc2)cc1S(=O)(=O)Nc1ccccc1 | 99% (inactive)
23 | Cn1c(=O)c2cc(NC(=O)NCCc3cccs3)ccc2n1Cc1cccc(C(F)(F)F)c1 | 100% (inactive)
24 | CCCn1c(O)c(CN2CCCC(C)C2)c(C)c(C#N)c1=O (stereo not given) | 96% (inactive)

Row | Structure (SMILES) | fluorescence ratio to DMSO
25 | COc1ccc(CNC(=O)COC(=O)c2c(C)nn(-c3ccccc3)c2C)cc1OC | 98% (inactive)
26 | O=C(NCCSc1ncc(-c2ccccc2)[nH]1)c1ccco1 | 74% (active)
27 | Cc1ccc(SCC(=O)Nc2ncc(C)s2)cc1 | 71% (active)
28 | COc1cc(CN2CCCC(C(=O)c3ccc(SC)cc3)C2)cc(Cl)c1O (stereo not given) | 96% (inactive)
29 | COc1ccccc1N1CCN(C(=O)c2cc(=O)c3cc(C)cc(C)c3o2)CC1 | 101% (inactive)
30 | Cc1cccc(C(=O)NCc2nnc(SC(C)C(=O)Nc3nnc(C)s3)n2C)c1 (stereo not given) | 101% (inactive)
31 | Cc1cccc(OCCNC(=O)CSc2ccc(C(F)(F)F)cc2[N+](=O)[O-])c1 | 98% (inactive)
32 | CC(C(=O)Nc1ccc(F)c(F)c1F)N1CCCCCC1 (stereo not given) | 74% (active)
33 | O=C(OCC(=O)N1CCCCC1)c1ccc(OC(F)(F)F)cc1 | 95% (inactive)
34 | C=CCn1c(CNS(=O)(=O)c2ccc(Br)cc2)nnc1SC | 96% (inactive)
35 | CC(=O)c1cccc(NC(=O)CN2C(=O)c3cccnc3Oc3ccc(Cl)cc32)c1 | 114% (inactive)
36 | Cc1c(C(=O)NC(=S)NCc2cccnc2)oc2ccccc12 | 99% (inactive)
37 | CCOc1ccc2[nH]c3nc(SCC(=O)NC4CCCC4)nnc3c2c1 | 96% (inactive)
38 | Cc1cccc(NS(=O)(=O)c2ccc(C)c(C(=O)NCc3cccnc3)c2)c1 | 98% (inactive)
39 | Cc1cccc(C)c1NC(=O)Nc1ccccc1-n1ccnc1 | 96% (inactive)
40 | C=CCn1c(SCC(=O)NC(=O)Cc2ccccc2)nc2ccccc2c1=O | 99% (inactive)
41 | CN(Cc1ccccc1)C(=O)CCC1CCN(C(=O)c2ccco2)CC1 | 90% (inactive)
42 | CC1(C)O[C@@H]2[C@H](O1)[C@@H](COS(=O)(=O)O)O[C@H]2n1cnc2c(=O)[nH]cnc21 | 98% (inactive)
43 | COc1ccc(CNC(=O)CN2C(=O)NC3(CCCc4sccc43)C2=O)cc1 (stereo not given) | 93% (inactive)
44 | COC(=O)c1ccc2nc(C3CCCCC3)c(Cc3cccc(F)c3)n2c1 | 107% (inactive)
45 | CS(=O)(=O)N1CCC(C(=O)N2CCN(c3ccccc3)CC2)CC1 | 108% (inactive)
46 | COc1ccccc1S(=O)(=O)NCc1ccc(C(=O)N(C)Cc2ccc(F)cc2)cc1 | 92% (inactive)
47 | CCn1c(SCC(=O)Nc2ccc3c(c2)OCCO3)nnc1C(C)C | 88% (inactive)
48 | Cc1nn(-c2ccccc2)c(C)c1C(=O)OCC(=O)NC(=O)NC1CCCCC1 | 74% (active)

Row | Structure (SMILES) | fluorescence ratio to DMSO
49 | CC1CCCC(NC(=O)c2cc(-c3ccncc3)nc3ccccc23)C1C (stereo not given) | 96% (inactive)
50 | Cc1nn(-c2ccccc2)c2[nH]c(C(F)(F)F)cc(=O)c12 | 87% (inactive)
51 | CCC(C)NC(=O)CN(C1CCCCC1)S(C)(=O)=O (stereo not given) | 98% (inactive)
52 | Fc1ccccc1OCCSc1nc2ccccc2o1 | 89% (inactive)
53 | COCCNc1cc(-c2ccccc2)nc2cc(-c3cccc(F)c3)nn12 | 97% (inactive)
54 | CS(=O)(=O)N(CC(=O)N1CCN(c2ccc(F)cc2)CC1)C1CCCCC1 | 94% (inactive)
55 | O=C(c1ccc(Cl)cc1)c1cnc(Nc2ccccc2)s1 | 70% (active)
56 | COc1cccc(N(CC(=O)NCCSc2ccccn2)S(C)(=O)=O)c1 | 99% (inactive)
57 | Cc1sc2ncn(CC(=O)NCCCC(=O)N(C)Cc3ccccc3)c(=O)c2c1C | 97% (inactive)
58 | O=C(O)c1ccn(COc2ccc(Br)cc2)n1 | 95% (inactive)
59 | Cc1ccc2[nH]c3c(=O)n(CC(=O)NCCc4ccc(Cl)cc4)ncc3c2c1 | 96% (inactive)
60 | COc1cc2[nH]c(=S)n(Cc3ccc(F)cc3)c(=O)c2cc1OC | 72% (active)
61 | COc1ccc(/C=C(\NC(=O)c2ccc(OCC(C)C)cc2)C(=O)OCc2ccco2)cc1 | 100% (inactive)
62 | O=C(CSc1nncs1)NC1CCCc2ccccc21 (stereo not given) | 104% (inactive)
63 | CCCn1c(N)c(C(=O)CSc2nnc(-c3cccnc3)n2-c2ccc(C)cc2C)c(=O)[nH]c1=O | 101% (inactive)
64 | Cc1cnc(C(=O)OCc2c(C)cc(C(C)(C)C)cc2C)cn1 | 104% (inactive)
65 | Fc1cccc(Cc2noc(CN3CCN(c4cnccn4)CC3)n2)c1 | 95% (inactive)
66 | Cc1cc(C)c(C(=O)CSc2nc(C)cc(=O)[nH]2)c(C)c1 | 101% (inactive)
67 | CCOC(=O)C1CCCN(C(=O)COc2ccc(N(C)S(=O)(=O)c3ccc(C)cc3)cc2)C1 (stereo not given) | 98% (inactive)
68 | COC(=O)C(=Nc1ccccc1)/C(C(=O)C(=O)N(C)c1ccccc1)=C(\O)c1ccc(Cl)cc1 | 94% (inactive)
69 | CCOc1ccc(CCNC(=O)CN2C(=O)NC3(CCc4ccccc43)C2=O)cc1OCC (stereo not given) | 103% (inactive)
70 | Cc1ccc(SCCC(=O)NCc2ccccn2)cc1 | 98% (inactive)
71 | COc1cccc(N(CC(=O)N2CCc3ccccc3C2)S(C)(=O)=O)c1 | 73% (active)
72 | COc1ccccc1CNC(=O)CSc1nc(=O)n(Cc2ccncc2)c2c1CCC2 | 100% (inactive)

Row | Structure (SMILES) | fluorescence ratio to DMSO
73 | COc1ccc(CCNC(=O)CN(c2ccccc2)S(C)(=O)=O)cc1OC | 95% (inactive)
74 | CCN(CC(=O)Nc1ccc(NC(C)=O)cc1)C(=O)C1CC(=O)N(c2ccc3c(c2)OCCO3)C1 (stereo not given) | 91% (inactive)
75 | CCC(=O)Nc1cccc(NC(=O)CSc2nnc(-c3ccc(NS(C)(=O)=O)cc3)n2C)c1 | 103% (inactive)
76 | COc1ccc(-c2c(NC(=O)c3ccco3)oc3ccc(Cl)cc3c2=O)cc1 | 97% (inactive)
77 | CC1(C(=O)Nc2ccc3c(c2)OCCO3)CCN1C(=O)Cc1cc(F)ccc1F (stereo not given) | 100% (inactive)
78 | Cc1ccccc1Cn1c(C)c(C(=O)NCc2cccc(C(F)(F)F)c2)sc1=O | 98% (inactive)
79 | CCOC(=O)CSc1nc(N2CCOCC2)c2c(c1C#N)CC(C(C)C)OC2 (stereo not given) | 97% (inactive)
80 | CC(Oc1ccccc1)C(=O)NN1Cc2ccccc2C1=N (stereo not given) | 99% (inactive)
81 | COc1ccc(CCNS(=O)(=O)c2ccc(F)cc2)cc1OC | 62% (active)
82 | CCC(=O)N1c2ccccc2NC2=C(C(=O)CCC2)C1c1ccco1 (stereo not given) | 101% (inactive)
83 | CC1CCCCC1NC(=O)NC(=O)COC(=O)C1=NN(c2ccccc2)C(=O)CC1 (stereo not given) | 102% (inactive)
84 | CCOC(=O)c1ccc(-n2c(C)nc3c(cnn3-c3ccccc3C)c2=O)cc1 | 100% (inactive)
85 | Cc1cccc(NC(=O)c2ccc(OCC(=O)NCc3ccccc3)cc2)c1C | 97% (inactive)
86 | Cc1ccn(-c2cccc(-n3ccc(C)n3)n2)n1 | 104% (inactive)
87 | O=C1NC2(CCCCCC2)C(=O)N1CCS(=O)(=O)Oc1ccccc1 | 96% (inactive)
88 | CCC(c1nnnn1-c1ccc2c(c1)OCCO2)N1CCN(c2ccc(C(F)(F)F)cn2)CC1 (stereo not given) | 99% (inactive)
89 | Cc1cccc(N2CCN(C(=O)c3cnn4c(C(F)F)cc(-c5ccccc5)nc34)CC2)c1C | 97% (inactive)
90 | Cc1ccc(CCNC(=O)c2ccc3nc4ccccc4c(=O)n3c2)cc1 | 100% (inactive)
91 | O=C(COc1ccc(-n2cnnn2)cc1)Nc1ccccc1Cl | 73% (active)
92 | OCCC1CN(Cc2cccc(O)c2)CCN1CCc1ccccc1 (stereo not given) | 93% (inactive)
93 | O=C(Nn1cnc2ccccc2c1=O)c1ccc([N+](=O)[O-])cc1Cl | 98% (inactive)
94 | CCn1ccnc1CNC(=O)CC1C(=O)NCCN1Cc1ccc(F)cc1Cl (stereo not given) | 92% (inactive)
95 | COC(=O)Cc1nc2c(N)nc(N)nc2[nH]c1=O | 97% (inactive)
